From PubChem
D1 antag – antagonists of human D1 dopamine receptor. 360,000 tested, 3.2% active. HEK293 TREx D1 cells, calcium flux, dopamine EC80; active compounds read low. activity change, negative = inhibition, % at 10 µM; in the data active = activity change below about -30%; also: % is scaled to controls: 0 for no effect and ±100 for the full control effect
Target sequence (P21728 whole entry, looked up): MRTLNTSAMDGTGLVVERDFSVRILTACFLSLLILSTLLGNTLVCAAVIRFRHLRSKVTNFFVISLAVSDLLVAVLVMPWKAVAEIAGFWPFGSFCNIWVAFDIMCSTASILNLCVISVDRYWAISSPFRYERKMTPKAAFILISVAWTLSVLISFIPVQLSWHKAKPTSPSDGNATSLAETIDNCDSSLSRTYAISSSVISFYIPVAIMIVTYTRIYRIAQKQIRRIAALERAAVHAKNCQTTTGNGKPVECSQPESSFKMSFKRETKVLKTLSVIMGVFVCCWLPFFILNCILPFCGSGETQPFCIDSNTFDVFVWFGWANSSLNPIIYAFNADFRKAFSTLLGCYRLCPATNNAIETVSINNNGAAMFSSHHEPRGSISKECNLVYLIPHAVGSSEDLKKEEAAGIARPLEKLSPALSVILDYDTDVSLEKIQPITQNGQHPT
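Allosteric or orthosteric antagonism assessed as attenuation of the calcium response to EC80 dopamine, added 180 s after compound, in induced HEK293 Trex D1 cells loaded with no-wash calcium dye.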
DRD3 antagonist – blocks the human D3 dopamine receptor | D3R cells, DiscoveRx beta-arrestin luminescence, antagonist mode; active compounds read low | 360,000 tested, 2.5% active | P35462 | max response, negative = inhibition, %; in the data active = max response below about -50%; inconclusive = no clear call, values can overlap the other calls; also: % is scaled to controls: 0 for no effect and ±100 for the full control effect
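Cells expressing the human receptor were seeded at 1500 cells/well, incubated overnight at 37 degrees C in 5% CO2, then exposed to library compounds with dopamine controls for 90 minutes at 37 degrees C before luminescent detection.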
D1 potentiator – potentiators of human D1 dopamine receptor | P21728 | HEK293 TREx D1 cells, calcium flux, dopamine EC20 potentiation | potentiation, % at 10 µM | 360,000 tested, 0.036% active | AID 504651; in the data active = potentiation above about 30%; also: 0% is about no effect
D1 agonist – activates the human D1 dopamine receptor. P21728. HEK293 T-REx D1 cells, calcium flux, agonist mode. activation, % at 2 µM. 360,000 tested, 1% active. AID 504660; in the data active = activation above about 30%; also: 0% is about no effect
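Agonism was scored from calcium flux recorded over 180 s (1 read/s) after pintool compound addition, following a 10-cycle baseline. Cells were inducible force-coupled HEK293 TREx D1, plated overnight at 30 C and loaded with no-wash calcium dye.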
DRD3 agonist – D3 dopamine receptor (human) agonism. 410,000 tested, 0.58% active. max activation, %. D3R DiscoveRx beta-arrestin cells, luminescence, 90 min. AID 652048. P35462; in the data active = max activation above about 30%; also: 0% is about no effect
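Agonist-mode cell screen: cells plated at 1500/well and incubated overnight at 37 °C, then exposed to library compounds for 90 min at 37 °C. Detection reagent was added for 30–60 min at room temperature, and luminescence was read.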
* = called active by the depositor; ? = inconclusive; . = not tested or not shown; ! = not confirmed by another sample. This is a sample that favours compounds with a hit; in the whole collection about 6.1% have one here.

SMILES | D1 antag | DRD3 antagonist | D1 potentiator | D1 agonist | DRD3 agonist
CCC(=O)NC(=S)Nc1ccc(NC(=O)c2cccc([N+](=O)[O-])c2C)cc1 | -39.8* | -5.0 | -9.8 | 6.3 | -1.8
Cc1nc(NCCc2ccc(O)cc2)c2nnn(Cc3ccccc3)c2n1 | 17.6 | -82.5* | 4.2 | 14.7 | -14.3
CC1CCN(C(=O)CSc2nnc(CNC(=O)c3ccc(S(=O)(=O)N(C)C)cc3)o2)CC1 | -45.3* | 0.4 | -5.9 | 0.0 | 0.5
Cc1ccc(CN2CCC(CNC(=O)c3cc4ccc5cccnc5c4[nH]3)CC2)cc1 | 8.3 | . | -4.2 | 40.4* | -19.1
Cc1cccn2c(=O)cc(CSc3nnc(NC(=O)c4ccc(F)cc4)s3)nc12 | -3.2 | . | -0.1 | 0.1 | -6.3
O=C(CSC1=Nc2ccccc2C2=NC(c3ccccc3)C(=O)N12)NC1CCCCC1 (stereo unspecified) | 4.8 | -25.9 | 12.5 | 0.5 | -3.8
O=[N+]([O-])c1ccc2nc(NS(=O)(=O)c3ccccc3[N+](=O)[O-])sc2c1 | -38.8* | 0.9 | . | 68.4* | 0.3
Cc1cc(C(=O)N/N=C/c2cccc(OC(=O)c3cccc(Br)c3)c2)n[nH]1 | 8.2 | 1.0 | 0.0 | 1.6 | -12.0
CCC(=O)Nc1ccc2c(c1)nc(CCN1CCC(C)CC1)n2C | 12.8 | -20.4 | -6.7 | 0.5 | -14.2
COc1ccc(N2CCN(CCCNC(=O)c3ccc4nc(Cc5ccccc5)oc4c3)CC2)cc1 | -24.3 | . | -3.2 | 27.0 | 4.3
COc1ccc(OCC(=O)Nc2ccc3c(c2)nc(CN2CCCC2)n3C)cc1 | -9.0 | -54.3* | -2.1 | -1.2 | -14.2
CSc1ccc(CCNC(=O)c2ccc(-c3nc(COc4ccccc4)c(C)o3)cc2)cc1 | -63.1* | . | -0.5 | -0.3 | 6.3
CCC(CO)Oc1cc(NCc2ccncc2)c2ncn(C(C)C)c2c1 (stereo unspecified) | . | 0.8 | . | . | 56.1*
C/C(=N\NC(=O)CSCc1ccc([N+](=O)[O-])cc1)c1ccccc1 | 2.1 | 6.6 | -9.5 | 4.8 | 3.9
CCOC(=O)/C(=C/c1c(C)n(C)c2ccc([N+](=O)[O-])cc12)C(C)=O | 13.6 | -53.8* | -3.8 | 0.1 | -9.0
COc1ccc(C2C(C(=O)N3CCN(c4ccccc4F)CC3)c3ccccc3C(=O)N2C)cc1 (stereo unspecified) | -82.5* | 13.5 | -4.2 | -0.2 | 2.2
O=C(NC(=S)Nc1cccnc1)c1cc2ccccc2o1 | -44.9* | -9.7 | -1.9 | 2.4 | -4.6
CCOC(=O)C1=C(C)N=c2s/c(=C/c3ccccc3)c(=O)n2C1c1ccc(OC)c(OC)c1 (stereo unspecified) | 0.0 | -18.2 | -5.5 | -0.5 | 4.8
CCNC(=O)NC(=O)COC(=O)c1ccccc1SCC(=O)NC(=O)NCC | -7.6 | -74.7* | -1.6 | 3.5 | 3.3
COc1ccc(NC(=O)CSc2c(C(C)C)cnc3c2c(=O)n(C)c(=O)n3C)c(OC)c1 | -4.2 | . | -2.5 | -0.5 | 0.8
O=C(Nc1ccc(Cl)cc1)c1ccc(CN2CCc3ccccc3C2)cc1 | -15.5 | -15.7 | -4.6 | 1.0 | -21.5
COC(=O)N/N=C/c1cccs1 | -31.6* | -3.6 | -4.0 | 1.4 | -4.6
